PubChem BioAssay (Tox21)
Inconclusive results are not listed. Unmarked numbers belong to inactive results. The call rests on the fitted dose curve.

Assay: qHTS assay to identify small molecule agonists of the hypoxia (HIF-1) signaling pathway - cell viability counter screen (AID 1224844); further: nearly all actives have a fitted effect of over 50% in size
Settings: HRE-bla ME-180 viability, CellTiter-Glo luminescence, 17 h; series mostly up to 76.8 µM; activity change, negative = cytotoxicity: at the top concentration
From the text: National Center for Advancing Translational Sciences [NCATS]
NIH Chemical Genomics Center [NCGC]
U.S. Environmental Protection Agency [EPA]
National Institutes of Environmental Health Sciences [NIEHS]
National Toxicology Program [NTP]
U.S. Food and Drug Administration [FDA]
Hypoxia-inducible factor-1 (HIF-1) is the major hypoxia-regulated transcription factor that controls cellular responses to low oxygen concentration. HIF-1 is composed of two subunits: hypoxia responsive HIF-1-alpha and constitutively expressed HIF-1-beta, which is also known as aryl hydrocarbon receptor nuclear translocator. During hypoxic conditions, HIF-1-alpha heterodimerizes with HIF-1-beta and translocates into the nucleus where the HIF-1 complex binds to the hypoxia-response element (HRE) and activates expression of target genes such as VEGF (vascular endothelial growth factor). The HIF-1 pathway is essential to normal growth and development, and is involved in the pathophysiology of cancer, inflammation, and ischemia.
Using a beta-lactamase reporter-gene under control of the hypoxia response element, a cell-based assay [CellSensor(TM) HRE-bla ME-180 from Life Technologies, Carlsbad, CA] was used to measure hypoxia-induced signaling. Tox21 10K library compounds were measured for their ability to induce the reporter gene activity. The cytotoxicity of the Tox21 compound library against HRE-bla ME-180 cell line was tested in parallel by measuring cell viability using CellTiter-Glo assay (Promega, Madison, WI) in the same assay wells.
Tox21 Assay Protocol Summary:
HRE-bla ME-180 cells were dispensed at 2,000 cells per well in 6 uL of assay medium containing 0.5% dialyzed FBS into black wall/clear-bottom 1536-well plates using a Multidrop Combi (Thermo Scientific, Waltham, MA) dispenser. After the assay plates were incubated at 37C and 5% CO2 for 5 hrs, 23 nL of compounds dissolved in DMSO, positive controls or DMSO only was transferred to each well of the assay plate using a Pintool station (Kalypsys, San Diego, CA). The assay plates were incubated at 37C and 5% CO2 for 17 hrs. One uL of LiveBLAzerTM B/G FRET substrate (CCF4-AM) (Life Technologies) was added to each well using a Flying Reagent Dispenser (FRD, Aurora Discovery, San Diego, CA). After 2 hr incubation at room temperature, fluorescence intensity (405 nm excitation, 460 nm and 530 nm emissions) was measured using an Envision plate reader (PerkinElmer, Shelton, CT). For cytotoxicity, 4 ul/well of CellTiter-Glo reagent was added into the assay plates using an FRD. After 30 min incubation at room temperature, the luminescence intensity was measured using a ViewLux plate reader (PerkinElmer).
On the % scale 0 is the no-effect control and ±100 the full control effect.

| SMILES | activity change, negative = cytotoxicity |
| --- | --- |
| Cc1ccccc1C(=O)Nc1ccc(C(=O)N2CCCC(N(C)C)c3ccccc32)cc1 (stereo not given) | 8.72% [at 35.3 µM] |
| CC(=O)N[C@@H](CCC(=O)O)C(=O)O | -2.72% [at 35.3 µM] |
| CCN1CCc2nc(N)oc2CC1 | -1.16% [at 35.3 µM] |
| OC[C@H](Cc1cccc(O)c1)[C@H](CO)Cc1cccc(O)c1 | -2.29% |
| COCCOC(=O)C1=C(C)NC(C)=C(C(=O)OC(C)C)C1c1cccc([N+](=O)[O-])c1 (stereo not given) | -10.1% [at 35.3 µM] |
| CN(C)C(=O)CNC(=O)Cc1ccccc1 | 7.29% [at 35.3 µM] |
| C[Si](C)=O | 3.37% [at 6.97 µM] |
| O=S(=O)(O)c1cc(O)c2ccc(Nc3ccccc3)cc2c1 | -11.1% |
| CC(C)(C)c1cc(CCC(=O)NN)cc(C(C)(C)C)c1O | 4.39% |
| CC(C)CCCCOC(=O)c1ccccc1C(=O)OCCCCC(C)C | 12.1% |
| CCCN1C[C@H](CSC)C[C@@H]2c3cccc4[nH]cc(c34)C[C@H]21 | -2.03% [at 35.3 µM] |
| CCCCOC(=O)c1ccccc1 | 0.203% |
| Cc1cc2cc3c(C)cc(=O)oc3c(C)c2o1 | 1.94% [at 35.3 µM] |
| BrCc1cccc(Oc2ccccc2)c1 | -1.79% |
| COc1ccc(OC)c(Cl)c1 | 0.34% |
| COC(=O)CCCCCCCC(=O)OC | 4.96% |
| CCCCCCCCCCCCCC | 0.387% |
| COc1ccc(C2CNC(=O)C2)cc1OC1CCCC1 (stereo not given) | 11.4% [at 35.3 µM] |
| CCCCCCCCC(=O)Cl | -2.19% |
| C=C(C)C(=O)OCC(C)(C)COC(=O)C(=C)C | 7.5% |

| SMILES | activity change, negative = cytotoxicity |
| --- | --- |
| CCCCC(CC)COCCO (stereo not given) | 1.11% |
| CCc1ccc(C=O)cc1 | -6.9% |
| CCOC(=O)[C@H](CCc1ccccc1)N[C@@H](C)C(=O)N1C(=O)N(C)C[C@H]1C(=O)O | -1.23% [at 35.3 µM] |
| O=P(O)(O)OP(=O)(O)O | -0.243% |
| Cc1cccc(C)c1NC(=O)c1ccccc1C(=O)O | 1.61% [at 35.3 µM] |
| CNS(=O)(=O)CCc1ccc2[nH]cc(C3CCN(C)CC3)c2c1 | -0.042% [at 35.3 µM] |
| Nc1ccc2cc(S(=O)(=O)O)cc(O)c2c1 | -7.27% |
| CC(S)C(=O)NCC(=O)O (stereo not given) | 0.0661% [at 35.3 µM] |
| O=C1c2cccc3c2[C@H](CCC3)CN1[C@@H]1CN2CCC1CC2 | -8.29% [at 35.3 µM] |
| C=C1CC/C=C(\C)CC[C@@H]2[C@@H]1CC2(C)C | -0.68% |
| O=C(NCC(O)CO)c1c(I)c(C(=O)NCC(O)CO)c(I)c(N(CCO)C(=O)CO)c1I (stereo not given) | 7.81% [at 35.3 µM] |
| NS(=O)(=O)c1ccc(NC(=O)CCC(=O)O)cc1 | 2.35% [at 35.3 µM] |
| COc1nccnc1NS(=O)(=O)c1ccc(N)cc1 | -2.55% [at 35.3 µM] |
| C[C@@H](O)[C@H]1C(=O)N2C(C(=O)O)=C(SCCN=CN)C[C@H]12 | -1.36% [at 35.3 µM] |
| CCC(C=O)CC | -19.9% |
| CC(=O)NCCCCCC(=O)O | 4.42% [at 35.3 µM] |
| C=Cc1ccccn1 | 2.77% |
| O=C(CCNNC(=O)c1ccncc1)NCc1ccccc1 | -1.2% [at 35.3 µM] |
| Nc1ccc([N+](=O)[O-])c(N)c1 | -0.321% |
| Cc1nc2n(c(=O)c1CCN1CCC(c3noc4cc(F)ccc34)CC1)CCC[C@H]2O | 1.15% [at 15.8 µM] |
